Measured values: ChEMBL document CHEMBL4513216, “Probing the Open Global Health Chemical Diversity Library for Multistage-Active Starting Points for Next-Generation Antimalarials” (ACS Infect Dis, 2020)
The campaign covered roughly 69,000 compounds. About 8,600 (12%) showed an effect of 50% or more. The entries come from a sample that favours strong results as a whole.

System: Plasmodium berghei
Experiment: Screen against P. berghei liver stage (PbLuc), transformed with Luciferase, at 10uM
Assay type: functional, HepG2
Conditions: tested at 10 uM

Structure (SMILES) | INHIBITION
Cc1ccsc1CN(CCCN(C)C)Cc1ccccn1 | 2.6%
O=C(Cc1ccc2c(c1)OCCCO2)Nc1nnn[nH]1 | -5.38%
O=C(c1ccncc1)N1CC[C@@H](O)[C@@H](O)[C@H](N2CCC(F)(F)CC2)C1 | 27.8%
Cc1cccc2[nH]c(COCC(=O)N3CCCn4cncc4C3)nc12 | 22.7%
Cc1ccccc1CN(CCN(C)C)Cc1ncc[nH]1 | 3.96%
Fc1cccc(-c2nc(CN3CCCC3Cn3cccn3)co2)c1 (stereo not drawn) | -14.6%
Cc1nc(C)c(C(=O)Nc2cnn(CC(=O)NC3CCCC3)c2)s1 | 54.5%
Cc1ccc(O[C@@H]2C[C@H]3CN(C(=O)c4cccnc4)CCN3C2)cc1 | -2.25%
Cc1cc(NC(=O)NCC(C(C)C)N2CCOCC2)n(C)n1 (stereo not drawn) | 28.8%
CCCNC(=O)COc1cc(C)c2c(C)nn(-c3ccc(C)cc3)c2n1 | 15.4%
O=C(Cc1cnc(-c2c(Cl)cccc2Cl)s1)N1CCOCC1 | 19.3%
O=C(c1cnc2ccc(F)cc2c1NCc1ccco1)N1CCCCC1 | -6.73%
CS(=O)(=O)c1ccc(Cl)c(NC(=O)NCCC2=CCCCC2)c1 | 0.818%
CN(C)C(=O)C1CCN(Cn2nc(-c3ccc(F)cc3)oc2=O)CC1 | 34.7%
Cc1ccc(C(=O)NS(=O)(=O)c2ccccc2Br)c(=O)[nH]1 | 44.1%
CC(O)CN1CCC(CN(C)Cc2cccc(C(=O)N(C)C)c2)CC1 (stereo not drawn) | 21.5%
c1cc(CNc2cnc(C3CCCN3)cn2)ccn1 (stereo not drawn) | 3.03%
c1cn(-c2cnc(C3CCCNC3)cn2)cn1 (stereo not drawn) | 24.4%
Cc1c(Br)cccc1S(=O)(=O)NCc1ccnn1C | 37.1%
O=C1CO[C@@H]2CN(CC3CCOC3)C[C@H]2N1Cc1cccc(F)c1 (stereo partly drawn) | 27.6%
CC(C)N1CCCC(C(=O)N2CCc3c(nc(CC4CC4)[nH]c3=O)C2)C1 (stereo not drawn) | 26.9%
CCCSc1ncc(-c2nccn2CCO)cn1 | 35.1%

Structure (SMILES) | INHIBITION
O=C(c1cnccn1)N1C[C@@H](c2ccccc2)[C@@]2(CCNC2=O)C1 | 74.8%
COc1cc(NCCCSc2nnc(C)s2)ncn1 | 42.1%
CCNc1ncc(C(=O)N2CCOC(CCCc3ccccc3)C2)cn1 (stereo not drawn) | 42.1%
COc1ccc(C2CCN(S(=O)(=O)CCCC#N)CC2)cc1 | 59.1%
COCc1ccccc1NC(=O)CCNC(=O)c1ccoc1 | -77.9%
COC1C[C@@H]2CN(C(=O)c3ccc(C)s3)C[C@@H]2C1 (stereo partly drawn) | -16.55%
Cc1cc(CN2CC[C@H]3C(=O)N(c4cccnc4)CCO[C@H]3C2)no1 | 53.2%
O=C1NC2(CCN(C(=O)CN3CCOCC3)CC2)Nc2ccc(Cl)cc21 | 23.75%
O=C(Nc1cccc2c1CCCC2)c1cccc(CN2CC[C@H](O)C2)c1 | 37.6%
Cc1nc(C)n(CC2CN(c3ncccc3C#N)CCO2)n1 (stereo not drawn) | -14.7%
CS(=O)(=O)CCCN1CCN(C(C#N)c2ccccc2)CC1 (stereo not drawn) | 21.2%
CCc1nc2ccccc2c(=O)n1CC1(O)CCN(CC(=O)OC)CC1 | 13.5%
Cc1ccc(CS(=O)(=O)NCc2ccco2)cc1 | 52.1%
Cn1ccc(N2CCCC(NC(=O)c3ccsc3)C2=O)n1 (stereo not drawn) | 72.5%
COc1ncc(NS(=O)(=O)c2ccc(F)c(F)c2)c(OC)n1 | 11.6%
CC(CN1CCC(c2ccccc2)CC1)n1cnc2ccccc21 (stereo not drawn) | 56.2%
Cc1noc(C)c1S(=O)(=O)NCC(C)(O)c1ccc2c(c1)OCO2 (stereo not drawn) | 31.3%
CNc1cccc(C2CCCN(C(=O)c3cncs3)C2)n1 (stereo not drawn) | 5.56%
O=c1cc(CN2CC[C@@]3(O)CCCC[C@H]3C2)c2cccc3c2n1CCC3 | 42.1%
c1ccc(-c2nc(CN3CCn4c(nnc4C4CC4)C3)co2)cc1 | -40.2%
Cc1ccn(-c2ccnc(N3CCC(N4CCCCC4)CC3)n2)n1 | -13%
Cc1nn(C)c(=O)c2nn(-c3ccc(Cl)cc3)c(C)c12 | 28.5%

Structure (SMILES) | INHIBITION
CC(=O)N1CCC2(CC1)CCN(C(=O)c1cccc(C(F)(F)F)c1)C2 | 55.5%
CC(C)(C)C1SCC(=O)Nc2c1c(O)nn2C1CCCCC1 (stereo not drawn) | 37.4%
CCOCC(=O)N1CCC(C2CCN(Cc3ccc(Cl)cc3)C2)CC1 (stereo not drawn) | 26.9%
c1cncc(CC2CN(c3cccnc3)CCO2)c1 (stereo not drawn) | -43%
CC1N(C)C(=O)COC12CCN(Cc1nccs1)CC2 (stereo not drawn) | 69.7%
COc1ccccc1CN1CC(OC)CN(C(=O)CC(C)C)CC1=O (stereo not drawn) | 4.82%
NC(=O)c1ccc(C2CCCNC2)nc1 (stereo not drawn) | 26.8%
CNC(=O)C1(c2cnccn2)CCCN1C(=O)c1ccccn1 (stereo not drawn) | 42.4%
O=C(CCC(=O)N1CCC(c2noc3cc(F)ccc23)CC1)NC1CC1 | 10.5%
CCS(=O)(=O)N1C[C@@H](OCc2cccnc2)[C@H]2OCCC[C@H]21 | 44.9%
CCCN1CCC(Cc2noc(-c3[nH]cnc3C)n2)CC1 | -1.85%
O=c1[nH][nH]c2cn(-c3ccc(Br)cc3)c(=O)n12 | 46.4%
CCn1nc2nc(SCC(=O)O)cc(C(F)F)c2c1C | 20.4%
CC(Nc1ncnc2c1CCNC2)c1ccc2c(c1)CCCC2 (stereo not drawn) | 88.6%
CC(c1ccco1)N(C)C(=O)NCCOc1ccc(C#N)cc1 (stereo not drawn) | 5.94%
Cc1nn(C)c(C)c1CN(C)CC1(O)CCCN(C)C1 (stereo not drawn) | 5.18%
Cc1c(C)n(Cc2ccccn2)c2nc3c(c(N)c12)CCCC3 | 58.4%
CC(C)CN1CCc2[nH]cnc2C12CCN(C(=O)c1ccccn1)CC2 | 55%
CN(C)[C@@H]1CN(Cc2ccco2)C[C@@H]2CCCO[C@@H]21 | -2.27%
c1cc(CNCc2cccc3c2OCCCO3)cc(Cn2cncn2)c1 | 53.1%
CN(C)CCOCc1nnc2n1CCN(Cc1ccco1)CC2 | 16.4%
O=C1CCCCCN1Cc1nc(C2(c3ccc(F)cc3)CCOC2)no1 (stereo not drawn) | -26.8%

Structure (SMILES) | INHIBITION
CCn1ccnc1CN(C)C(C(=O)O)c1ccc(C(C)(C)C#N)cc1 (stereo not drawn) | 42.8%
Cc1ccc(C(=O)N2CC3(CCNCC3)c3cc(Cl)ccc32)cn1 | 5.04%
CNC(=O)CN(C)C(=O)c1ccc(-c2nc(C)cs2)cc1 | 40.7%
Cc1ccc(C2CSCCN2CC(=O)N2CCOCC2)cc1 (stereo not drawn) | 15.3%
CC(C)c1nc(CN2CCN(Cc3ccccn3)CC2)cs1 | -53.5%
CCNc1cc2c(nn1)CCN(C(=O)c1ccc(-n3cccn3)nc1)C2 | -5.26%
CC1=N[C@@]2(CC[C@@H]3CN(CC(C)C)C[C@@H]32)C(=O)N1C | 18.5%
COc1ncccc1C(=O)N1CCCC1c1c(C)nn(C)c1Cl (stereo not drawn) | -23.9%
CCn1ccnc1CN(C)C1CCCN(Cc2ccccc2F)C1 (stereo not drawn) | -11.3%
COc1cccc(C2=CCN(CCN3CCOC3=O)CC2)c1 | 9.37%
COc1cccc(CNc2nnc(C(C)(C)C)o2)c1OC | 7.22%
CS(=O)(=O)NC1CCCN(C(=O)c2cccnc2)C1 (stereo not drawn) | -16%
CCc1ccc(-n2nnc(C(=O)O)c2-c2ccccn2)cc1 | 9.84%
CN1CCC2(COCCN(Cc3ccc4c(c3)OCO4)C2)C1 (stereo not drawn) | 61.5%
Cc1nn2c(N3CCC(O)C3)cc(-c3ccccc3)nc2c1C (stereo not drawn) | 38.5%
COC(=O)N1CCC(c2nnc(Cn3ccnc3)n2C)CC1 | 1.48%
COc1ccc(CC(=O)N2CCCCC2Cn2cccn2)cc1 (stereo not drawn) | -8.11%
CCN(Cc1cscn1)CC1(C)Cc2c(N)nc(N)nc2O1 (stereo not drawn) | 33.85%
c1ccc2c3c([nH]c2c1)C(c1nn[nH]n1)CCC3 (stereo not drawn) | 26.4%
Cc1ccc(CCc2nc(C3CCOC3)no2)o1 (stereo not drawn) | 29%
Cc1cc(N2CCCCC2)nc(N(CCO)CCO)c1C#N | 31.8%
O=C(C1CCC1)N1C2CCC(O)(CC2)C1CN1CCOCC1 (stereo not drawn) | 16.2%

Structure (SMILES) | INHIBITION
COCC(=O)N1CCC2(COCc3cnc(NCc4ccco4)nc32)C1 (stereo not drawn) | 24.3%
CCCc1nnc2sc(CC3CN(Cc4ccccc4)CCO3)nn12 (stereo not drawn) | 59.2%
Cc1cnn(Cc2cc(F)ccc2F)c1NC(=O)CNC(=O)C1CC1 | 72.3%
CNS(=O)(=O)c1c(C)sc2ccccc12 | -77.9%
O=C1NCCCCC1SCc1coc(-c2cccc(F)c2)n1 (stereo not drawn) | -16.1%
Cc1ccc(NC(=O)c2ncc(C(N)=O)cc2Cl)cc1F | -10.8%
CC(=O)N1CC(C)CN(C(=O)c2cscn2)c2ccccc21 (stereo not drawn) | -5.26%
COc1ncc(CN(C)C(C)c2cccnc2)cn1 (stereo not drawn) | 5.85%
COc1ncc(CN2C[C@@H]3C[C@@H](O)CN3C[C@@H]2Cc2ccccc2)cn1 | 33.8%
O=C(O)c1c(-c2cccnc2)ncc2c1CCN(Cc1cccnc1)C2 | 6.66%
c1cc(CNCc2ccc(-n3cncn3)nc2)cc(OC2CCCC2)c1 | 75.4%
Cc1cnn(CC2CN(CCCS(C)(=O)=O)CCO2)c1 (stereo not drawn) | -12.1%
CN1C(=O)CCC12CCC(NCc1ccsc1)CC2 (stereo not drawn) | 8.74%
Cc1cccc(CC(=O)N2CCCC(c3n[nH]c4nccnc34)C2)c1 (stereo not drawn) | 50.8%
Cn1ncc(C2CC(=O)NCc3nc4ccccn4c32)c1C1CC1 (stereo not drawn) | 17.6%
O=C(Nc1ccccn1)C1CC(=O)N(Cc2ccccn2)C1 (stereo not drawn) | -87.6%
CO[C@H]1CCN(C(=O)c2ccc3[nH]nnc3c2)C[C@@]12CCCO2 | 5.34%
Cc1nn(C)c2cnn(CC(=O)NCc3cccs3)c12 | 8.49%
CCc1ncc(CN2CCOC(Cc3cccc(F)c3)C2)cn1 (stereo not drawn) | 56.1%
COc1cccc(-c2cccc(N3CCC(N[C@@H]4CCOC4)CC3)c2)c1 | 53.7%
